# Results taken from PubChem BioAssay.
# Values joined by “and” are separate entries in the source; they are usually repeats but may differ in a detail not shown here. Equal values may be shown once. A structure can be active in one record and inactive in another. Active and inactive are the calls of the source. No rule for the calls is given here.
# Tested on: not listed separately
# Assay: Cy5 fluorescence quenching or enhancement artefacts, artefact control for HCV NS3 helicase inhibitor project, biochemical, LOPAC1280 (AID 687037)
# Conditions: Cy5-DNA-NS3h complex fluorescence interference counterscreen
row,SMILES,fluorescence ratio (interference)
1,COc1cc(C(=O)OCCCN2CCCN(CCCOC(=O)c3cc(OC)c(OC)c(OC)c3)CC2)cc(OC)c1OC,1 (inactive)
2,CCc1c(C)[nH]c2c1C(=O)C(CN1CCOCC1)CC2 (configuration not stated),0.9 (inactive)
3,COc1ccccc1N1CCN(CC(O)COc2cccc3ccccc23)CC1 (configuration not stated),1 (inactive)
4,CN(C)CC[C@@H](c1ccc(Cl)cc1)c1ccccn1,0.9 (inactive)
5,CN(C)CCOC(=O)COc1ccc(Cl)cc1,1 (inactive)
6,Brc1c(NC2=NCCN2)ccc2nccnc12,1 (inactive)
7,O=C1N(c2ccccc2)c2ccccc2C1(Cc1ccncc1)Cc1ccncc1,0.9 (inactive)
8,CN(Cc1cnc2nc(N)nc(N)c2n1)c1ccc(C(=O)N[C@@H](CCC(=O)O)C(=O)O)cc1,1 (inactive)
9,Nc1ccn([C@H]2CC[C@@H](CO)O2)c(=O)n1,1 (inactive)
10,CCN1CCC[C@H]1CNC(=O)c1cc(S(N)(=O)=O)ccc1OC,1 (inactive)
11,Oc1ccc(C2CNCCc3c2cc(O)c(O)c3Cl)cc1 (configuration not stated),0.9 (inactive)
12,Cc1ccc(C(=O)Nc2ccc(S(=O)(=O)O)c3cc(S(=O)(=O)O)cc(S(=O)(=O)O)c23)cc1NC(=O)c1cccc(NC(=O)Nc2cccc(C(=O)Nc3cc(C(=O)Nc4ccc(S(=O)(=O)O)c5cc(S(=O)(=O)O)cc(S(=O)(=O)O)c45)ccc3C)c2)c1,1 (inactive)
13,NC1CCN(c2cccc(Cl)n2)CC1,1 (inactive)
14,COc1ccc(C2CNC(=O)C2)cc1OC1CCCC1 (configuration not stated),1 (inactive)
15,CNCC(O)c1ccc(O)c(O)c1 (configuration not stated),1 (inactive)
16,CNC[C@H](O)c1cccc(O)c1,1 (inactive)
17,Cc1scc2c1N(C(=O)CN1CCN(C)CC1)c1ccccc1NC2=O,1 (inactive)
18,C=CC(N)CCC(=O)O (configuration not stated),1 (inactive)
19,OCc1cc(C(O)CNCCCCCCOCCCCc2ccccc2)ccc1O (configuration not stated),1 (inactive)
20,C[N+](C)(C)CCCCCC[N+](C)(C)C,1 (inactive)

# Tested on: not listed separately
# Assay: Cy5 fluorescence interference with SSB-bound oligo, artefact control for HCV NS3 helicase inhibitor project, biochemical, NIH Clinical Collection, E. coli SSB (AID 743268)
# Conditions: not given
row,SMILES,fluorescence ratio
1,CN(C)CC[C@@H](c1ccc(Br)cc1)c1ccccn1,1.07 (inactive)
2,CC(C(=O)O)c1ccc(CC2CCCC2=O)cc1 (configuration not stated),1.12 (inactive)
3,Cc1cn([C@H]2C=C[C@@H](CO)O2)c(=O)[nH]c1=O,1.04 (inactive) and 0.101 (active)
4,C[C@H](NC(CCc1ccccc1)C(=O)O)C(=O)N1CCC[C@H]1C(=O)O (some centres not stated),1.07 (inactive)
5,CCOC(=O)c1ncn2c1CN(C)C(=O)c1cc(F)ccc1-2,1.05 (inactive)
6,CC(=O)[C@]1(O)Cc2c(O)c3c(c(O)c2[C@@H](O[C@H]2C[C@H](N)[C@H](O)[C@H](C)O2)C1)C(=O)c1ccccc1C3=O,0.31 (active)
7,Cc1[nH]c(=O)c(C#N)cc1-c1ccncc1,1.05 (inactive)
8,Nc1nc2c(ncn2COC(CO)CO)c(=O)[nH]1,1.03 (inactive)
9,CCN1CCC[C@H]1CNC(=O)c1c(O)c(Cl)cc(Cl)c1OC,0.94 (inactive)
10,Cc1cccc(C)c1NC(=O)C(C)N (configuration not stated),1.05 (inactive)
11,Nc1nnc(-c2cccc(Cl)c2Cl)c(N)n1,1.03 (inactive)
12,CCN1CCCC1CNC(=O)c1cc(S(=O)(=O)CC)c(N)cc1OC (configuration not stated),1.05 (inactive)
13,Clc1ccc2nsnc2c1NC1=NCCN1,1.05 (inactive)
14,CCc1c(C)[nH]c2c1C(=O)C(CN1CCOCC1)CC2 (configuration not stated),1.09 (inactive)
15,COc1ccccc1N1CCN(CC(O)COc2cccc3ccccc23)CC1 (configuration not stated),0.97 (inactive)
16,CN(C)CC[C@@H](c1ccc(Cl)cc1)c1ccccn1,0.95 (inactive)
17,Brc1c(NC2=NCCN2)ccc2nccnc12,1.04 (inactive)
18,O=C1N(c2ccccc2)c2ccccc2C1(Cc1ccncc1)Cc1ccncc1,0.98 (inactive)
19,CN(Cc1cnc2nc(N)nc(N)c2n1)c1ccc(C(=O)N[C@@H](CCC(=O)O)C(=O)O)cc1,0.92 (inactive)
20,Nc1ccn([C@H]2CC[C@@H](CO)O2)c(=O)n1,1.05 (inactive)
21,CCN1CCC[C@H]1CNC(=O)c1cc(S(N)(=O)=O)ccc1OC,1.03 (inactive)
22,Oc1ccc(C2CNCCc3c2cc(O)c(O)c3Cl)cc1 (configuration not stated),0.73 (active)
23,NC1CCN(c2cccc(Cl)n2)CC1,2.95 (active)
24,COc1ccc(C2CNC(=O)C2)cc1OC1CCCC1 (configuration not stated),1.03 (inactive)
25,CNCC(O)c1ccc(O)c(O)c1 (configuration not stated),1.02 (inactive)
26,OCc1cc(C(O)CNCCCCCCOCCCCc2ccccc2)ccc1O (configuration not stated),0.98 (inactive)

# Tested on: Hepatitis C virus NS3 helicase
# Assay: HCV NS3 helicase inhibitors, primary screen, biochemical, fluorescence polarization, NIH Clinical Collection (AID 743270)
# Conditions: NS3 helicase binding to Cy5-dT15 DNA, stronger effect = higher value, concentration not given here
row,SMILES,inhibition
1,CN(C)CC[C@@H](c1ccc(Br)cc1)c1ccccn1,-2.77% (inactive)
2,CC(C(=O)O)c1ccc(CC2CCCC2=O)cc1 (configuration not stated),5.94% (inactive)
3,Cc1cn([C@H]2C=C[C@@H](CO)O2)c(=O)[nH]c1=O,-3.56% (inactive) and -2.27% (inactive)
4,C[C@H](NC(CCc1ccccc1)C(=O)O)C(=O)N1CCC[C@H]1C(=O)O (some centres not stated),1.19% (inactive)
5,CCOC(=O)c1ncn2c1CN(C)C(=O)c1cc(F)ccc1-2,1.98% (inactive)
6,CC(=O)[C@]1(O)Cc2c(O)c3c(c(O)c2[C@@H](O[C@H]2C[C@H](N)[C@H](O)[C@H](C)O2)C1)C(=O)c1ccccc1C3=O,0.4% (inactive)
7,Cc1[nH]c(=O)c(C#N)cc1-c1ccncc1,-4.36% (inactive)
8,Nc1nc2c(ncn2COC(CO)CO)c(=O)[nH]1,-3.18% (inactive)
9,CCN1CCC[C@H]1CNC(=O)c1c(O)c(Cl)cc(Cl)c1OC,1.19% (inactive)
10,Cc1cccc(C)c1NC(=O)C(C)N (configuration not stated),-5.15% (inactive)
11,Nc1nnc(-c2cccc(Cl)c2Cl)c(N)n1,0.4% (inactive)
12,CCN1CCCC1CNC(=O)c1cc(S(=O)(=O)CC)c(N)cc1OC (configuration not stated),0.4% (inactive)
13,Clc1ccc2nsnc2c1NC1=NCCN1,-5% (inactive)
14,CCc1c(C)[nH]c2c1C(=O)C(CN1CCOCC1)CC2 (configuration not stated),-1.36% (inactive)
15,COc1ccccc1N1CCN(CC(O)COc2cccc3ccccc23)CC1 (configuration not stated),5.15% (inactive)
16,CN(C)CC[C@@H](c1ccc(Cl)cc1)c1ccccn1,-2.84% (inactive)
17,Brc1c(NC2=NCCN2)ccc2nccnc12,-5.91% (inactive)
18,O=C1N(c2ccccc2)c2ccccc2C1(Cc1ccncc1)Cc1ccncc1,-11.6% (inactive)
19,CN(Cc1cnc2nc(N)nc(N)c2n1)c1ccc(C(=O)N[C@@H](CCC(=O)O)C(=O)O)cc1,1.19% (inactive)
20,Nc1ccn([C@H]2CC[C@@H](CO)O2)c(=O)n1,2.77% (inactive)
21,CCN1CCC[C@H]1CNC(=O)c1cc(S(N)(=O)=O)ccc1OC,0.4% (inactive)
22,Oc1ccc(C2CNCCc3c2cc(O)c(O)c3Cl)cc1 (configuration not stated),-1.98% (inactive)
23,NC1CCN(c2cccc(Cl)n2)CC1,-1.19% (inactive)
24,COc1ccc(C2CNC(=O)C2)cc1OC1CCCC1 (configuration not stated),2.77% (inactive)
25,CNCC(O)c1ccc(O)c(O)c1 (configuration not stated),-1.36% (inactive)
26,OCc1cc(C(O)CNCCCCCCOCCCCc2ccccc2)ccc1O (configuration not stated),-1.97% (inactive)
